# In publication PMC5540273 (PLoS ONE, 2017):
# Several values for one entry are separate records, joined by “and”; a condition that tells them apart may be missing. Equal values may be shown once. Read-outs that look alike come from different tables or passages of the source.
# Assays:
# NEK6 = conditions: concentration: 1 μM, replicates: in singlicate, n = 1
# NEK7 = conditions: concentration: 1 μM, replicates: in singlicate; n = 1
# NEK9 = conditions: concentration: 1 μM, replicates: in singlicate, n = 1
# NIK = tested on: T1, NIK; conditions: concentration: 1 μM, replicates: in singlicate, n = 1
# T1 construct: gene MAP3K14
# NIM1 = tested on: T2, NIM1; conditions: concentration: 1 μM, replicates: in singlicate, n = 1
# T2 construct: gene MGC42105
# NLK = conditions: concentration: 1 μM, replicates: in singlicate; n = 1
# OSR1 = tested on: T3, OSR1; conditions: concentration: 1 μM, replicates: in singlicate, n = 1
# T3 construct: gene OXSR1
# PAK1 = conditions: concentration: 1 μM, replicates: in singlicate, n = 1
# PAK2 = conditions: concentration: 1 μM, replicates: in singlicate, n = 1
# PAK3 = conditions: concentration: 1 μM, replicates: in singlicate, n = 1
# PAK4 = conditions: concentration: 1 μM, replicates: in singlicate, n = 1
# PAK6 = conditions: concentration: 1 μM, replicates: in singlicate, n = 1
# PAK7 = conditions: concentration: 1 μM, replicates: in singlicate, n = 1
# PCTK1 = tested on: T4, PCTK1; conditions: concentration: 1 μM, replicates: in singlicate, n = 1
# T4 construct: gene CDK16
# PCTK2 = tested on: T5, PCTK2; conditions: concentration: 1 μM, replicates: in singlicate, n = 1
# T5 construct: gene CDK17
# PCTK3 = tested on: T6, PCTK3; conditions: concentration: 1 μM, replicates: in singlicate; n = 1
# T6 construct: gene CDK18
# PDGFRA = conditions: concentration: 1 μM, replicates: in singlicate, n = 1
# PDGFRB = conditions: concentration: 1 μM, replicates: in singlicate, n = 1
# PDPK1 = conditions: concentration: 1 μM, replicates: in singlicate, n = 1
# PFTAIRE2 = conditions: concentration: 1 μM, replicates: in singlicate; n = 1
# 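Also: KINOMEscan kinase panel screen.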
compound,measurement,setting,value
O=C1Cc2cc(Nc3nc(NCc4cccc(S(=O)(=O)C(F)(F)F)c4)ncc3C(F)(F)F)ccc2N1,%Inh,NEK6,14%
same,%Inh,NEK7,0%
same,%Inh,NEK9,0%
same,%Inh,NIK,4%
same,%Inh,NIM1,26%
same,%Inh,NLK,4%
same,%Inh,OSR1,4%
same,%Inh,PAK1,0%
same,%Inh,PAK2,0%
same,%Inh,PAK3,1%
same,%Inh,PAK4,100%
same,%Inh,PAK6,0%
same,%Inh,PAK7,0%
same,%Inh,PCTK1,19%
same,%Inh,PCTK2,0%
same,%Inh,PCTK3,1%
same,%Inh,PDGFRA,0%
same,%Inh,PDGFRB,16%
same,%Inh,PDPK1,0%
same,%Inh,PFTAIRE2,0%
O=C(NCCCN1CCOCC1)c1cccc(Nc2nccc(Nc3ccc(Oc4ccccc4)cc3)n2)c1 [GW663929],%Inh,NEK6,15%
same,%Inh,NEK7,28%
same,%Inh,NEK9,28%
same,%Inh,NIK,3%
same,%Inh,NIM1,28%
same,%Inh,NLK,27%
same,%Inh,OSR1,0%
same,%Inh,PAK1,9%
same,%Inh,PAK2,15%
same,%Inh,PAK3,0%
same,%Inh,PAK4,9%
same,%Inh,PAK6,7%
same,%Inh,PAK7,12%
same,%Inh,PCTK1,0%
same,%Inh,PCTK2,22%
same,%Inh,PCTK3,12%
same,%Inh,PDGFRA,46%
same,%Inh,PDGFRB,99.6%
same,%Inh,PDPK1,9%
same,%Inh,PFTAIRE2,18%
CCn1cnc2c(N)ncnc21 [GW345098],%Inh,NEK6,29%
same,%Inh,NEK7,14%
same,%Inh,NEK9,0%
same,%Inh,NIK,6%
same,%Inh,NIM1,0%
same,%Inh,NLK,37%
same,%Inh,OSR1,0%
same,%Inh,PAK1,9%
same,%Inh,PAK2,0%
same,%Inh,PAK3,58%
same,%Inh,PAK4,6%
same,%Inh,PAK6,13%
same,%Inh,PAK7,11%
same,%Inh,PCTK1,0%
same,%Inh,PCTK2,0%
same,%Inh,PCTK3,0%
same,%Inh,PDGFRA,0%
same,%Inh,PDGFRB,24%
same,%Inh,PDPK1,11%
same,%Inh,PFTAIRE2,3%
Cc1cccc(-c2nc(-c3ccc(S(C)(=O)=O)cc3)sc2-c2ccncc2)c1,%Inh,NEK6,14%
same,%Inh,NEK7,0%
same,%Inh,NEK9,16%
same,%Inh,NIK,0%
same,%Inh,NIM1,0%
same,%Inh,NLK,64%
same,%Inh,OSR1,0%
same,%Inh,PAK1,14%
same,%Inh,PAK2,0%
same,%Inh,PAK3,9%
same,%Inh,PAK4,10%
same,%Inh,PAK6,18%
same,%Inh,PAK7,0%
same,%Inh,PCTK1,0%
same,%Inh,PCTK2,0%
same,%Inh,PCTK3,0%
same,%Inh,PDGFRA,10%
same,%Inh,PDGFRB,0%
same,%Inh,PDPK1,26%
same,%Inh,PFTAIRE2,10%
NCC(NC(=O)c1cc(-c2cn[nH]c2)c(-c2ccnc3[nH]ccc23)s1)c1ccccc1.O=C(O)C(F)(F)F.O=C(O)C(F)(F)F (stereo not shown) [GSK1325775],%Inh,NEK6,0%
same,%Inh,NEK7,0%
same,%Inh,NEK9,10%
same,%Inh,NIK,28%
same,%Inh,NIM1,38%
same,%Inh,NLK,0%
same,%Inh,OSR1,4%
same,%Inh,PAK1,19%
same,%Inh,PAK2,32%
same,%Inh,PAK3,39%
same,%Inh,PAK4,50%
same,%Inh,PAK6,74%
same,%Inh,PAK7,74%
same,%Inh,PCTK1,15%
same,%Inh,PCTK2,9%
same,%Inh,PCTK3,0%
same,%Inh,PDGFRA,26%
same,%Inh,PDGFRB,61%
same,%Inh,PDPK1,0%
same,%Inh,PFTAIRE2,17%
Cn1ccc2ncnc(Oc3ccc(NC(=O)Nc4ccncc4)c(Cl)c3)c21,%Inh,NEK6,0%
same,%Inh,NEK7,0%
same,%Inh,NEK9,0%
same,%Inh,NIK,0%
same,%Inh,NIM1,0%
same,%Inh,NLK,0%
same,%Inh,OSR1,0%
same,%Inh,PAK1,16%
same,%Inh,PAK2,2%
same,%Inh,PAK3,0%
same,%Inh,PAK4,3%
same,%Inh,PAK6,1%
same,%Inh,PAK7,0%
same,%Inh,PCTK1,0%
same,%Inh,PCTK2,0%
same,%Inh,PCTK3,0%
same,%Inh,PDGFRA,27%
same,%Inh,PDGFRB,16%
same,%Inh,PDPK1,36%
same,%Inh,PFTAIRE2,0%
O=c1cc(N2CCOCC2)nc2n(Cc3cccc(C(F)(F)F)c3)ccn12 [GSK2297543],%Inh,NEK6,0%
same,%Inh,NEK7,0%
same,%Inh,NEK9,18%
same,%Inh,NIK,25%
same,%Inh,NIM1,14%
same,%Inh,NLK,32%
same,%Inh,OSR1,5%
same,%Inh,PAK1,6%
same,%Inh,PAK2,14%
same,%Inh,PAK3,14%
same,%Inh,PAK4,0%
same,%Inh,PAK6,0%
same,%Inh,PAK7,0%
same,%Inh,PCTK1,6%
same,%Inh,PCTK2,0%
same,%Inh,PCTK3,1%
same,%Inh,PDGFRA,11%
same,%Inh,PDGFRB,22%
same,%Inh,PDPK1,0%
same,%Inh,PFTAIRE2,17%
NCCNS(=O)(=O)c1ccc(-c2ccnc3[nH]ccc23)cc1 [GSK977617],%Inh,NEK6; 1 µM,4% and 0%
same,%Inh,NEK7,0%
same,%Inh,NEK9; 1 µM,22% and 16%
same,%Inh,NIK; 1 µM,19% and 7%
same,%Inh,NIM1; 1 µM,0% and 26%
same,%Inh,NLK,0%
same,%Inh,OSR1; 1 µM,63% and 52%
same,%Inh,PAK1; 1 µM,66% and 43%
same,%Inh,PAK2; 1 µM,65% and 41%
same,%Inh,PAK3; 1 µM,90.6% and 78%
same,%Inh,PAK4; 1 µM,82% and 75%
same,%Inh,PAK6; 1 µM,73% and 61%
same,%Inh,PAK7; 1 µM,90.8% and 77%
same,%Inh,PCTK1; 1 µM,1% and 2%
same,%Inh,PCTK2; 1 µM,7% and 0%
same,%Inh,PCTK3,0%
same,%Inh,PDGFRA; 1 µM,11% and 10%
same,%Inh,PDGFRB; 1 µM,80% and 65%
same,%Inh,PDPK1; 1 µM,11% and 0%
same,%Inh,PFTAIRE2,25%
Cc1c2ccc(N(C)c3ccnc(Nc4cccc(S(N)(=O)=O)c4)n3)cc2nn1Cc1ccccc1.Cl.Cl [GW787226],%Inh,NEK6,0%
same,%Inh,NEK7,0%
same,%Inh,NEK9,0%
same,%Inh,NIK,0%
same,%Inh,NIM1,0%
same,%Inh,NLK,5%
same,%Inh,OSR1,0%
same,%Inh,PAK1,32%
same,%Inh,PAK2,49%
same,%Inh,PAK3,28%
same,%Inh,PAK4,0%
same,%Inh,PAK6,0%
same,%Inh,PAK7,10%
same,%Inh,PCTK1,0%
same,%Inh,PCTK2,0%
same,%Inh,PCTK3,4%
same,%Inh,PDGFRA,99.7%
same,%Inh,PDGFRB,100%
same,%Inh,PDPK1,0%
same,%Inh,PFTAIRE2,0%
CN1c2ccc(NCc3ccc(F)cc3)cc2-c2c(cnn2C)S1(=O)=O,%Inh,NEK6,0%
same,%Inh,NEK7,0%
same,%Inh,NEK9,0%
same,%Inh,NIK,7%
same,%Inh,NIM1,4%
same,%Inh,NLK,0%
same,%Inh,OSR1,0%
same,%Inh,PAK1,0%
same,%Inh,PAK2,1%
same,%Inh,PAK3,0%
same,%Inh,PAK4,0%
same,%Inh,PAK6,0%
same,%Inh,PAK7,0%
same,%Inh,PCTK1,0%
same,%Inh,PCTK2,0%
same,%Inh,PCTK3,0%
same,%Inh,PDGFRA,0%
same,%Inh,PDGFRB,0%
same,%Inh,PDPK1,0%
same,%Inh,PFTAIRE2,0%
O=c1cc(N2CCOCC2)nc2n(Cc3cccc4ccccc34)ccn12 [GSK2333389],%Inh,NEK6,0%
same,%Inh,NEK7,13%
same,%Inh,NEK9,14%
same,%Inh,NIK,0%
same,%Inh,NIM1,8%
same,%Inh,NLK,0%
same,%Inh,OSR1,5%
same,%Inh,PAK1,13%
same,%Inh,PAK2,3%
same,%Inh,PAK3,10%
same,%Inh,PAK4,0%
same,%Inh,PAK6,0%
same,%Inh,PAK7,0%
same,%Inh,PCTK1,2%
same,%Inh,PCTK2,0%
same,%Inh,PCTK3,7%
same,%Inh,PDGFRA,0%
same,%Inh,PDGFRB,6%
same,%Inh,PDPK1,10%
same,%Inh,PFTAIRE2,29%
